# Screening results (PubChem)
# An excerpt weighted towards active compounds, which were near 1.5% of everything screened.
# MEX-5 binding – C. elegans MEX-5 TCR-2 RNA binding activity | activity score (negative = inhibition of binding), % at 10 µM | AID 1832 | actives 0.38% (n = 300,000) | MEX-5/FITC-TCR2 RNA binding, fluorescence polarization; active compounds read low | Q9XUB2;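 active means inhibition past about -25% in most replicates, and total fluorescence under double the plate's negative control median, limit read from the data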;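 further: 0% = DMSO and -100% = 5 µM competing unlabeled TCR2 RNA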
# GLD-1 TGE inh – GLD-1-TGE RNA interaction inhibition (C. elegans); purified GLD-1 + fluorescein TGE RNA, fluorescence polarization; inhibition, % at 5.96 µM; actives 0.44% (n = 320,000); AID 2280;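 active means percent inhibition above a per-plate cutoff, the plate mean of test compounds plus 3 SD, cut at about 30% in these data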;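 further: 0% = DMSO wells with GLD-1 and probe and 100% = wells lacking GLD-1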
# Target sequence (Q17339 whole entry, looked up): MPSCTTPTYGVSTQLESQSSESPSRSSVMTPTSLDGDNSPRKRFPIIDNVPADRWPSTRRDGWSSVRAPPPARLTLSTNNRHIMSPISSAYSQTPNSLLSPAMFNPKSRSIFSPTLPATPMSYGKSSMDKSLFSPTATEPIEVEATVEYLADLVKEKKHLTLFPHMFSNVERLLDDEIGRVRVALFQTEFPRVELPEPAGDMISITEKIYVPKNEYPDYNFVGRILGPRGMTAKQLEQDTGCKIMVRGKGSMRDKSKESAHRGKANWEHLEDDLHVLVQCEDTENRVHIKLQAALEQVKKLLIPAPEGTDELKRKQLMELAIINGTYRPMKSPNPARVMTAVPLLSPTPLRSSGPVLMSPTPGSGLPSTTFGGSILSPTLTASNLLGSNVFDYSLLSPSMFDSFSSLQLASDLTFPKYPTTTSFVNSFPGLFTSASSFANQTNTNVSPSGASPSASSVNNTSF
# EBV gp42 inh – inhibitors of Epstein-Barr virus glycoprotein 42 | Fluorescence polarization binding assay, mP read-out | inhibition, % (tested at 21.74 µM) | actives 0.42% (n = 220,000); in the data active means inhibition above about 50%
# eLon inh – inhibitors of E. coli Lon protease; actives 0.42% (n = 360,000); inhibition, % at 7.94 µM; AID 602123; purified E. coli Lon protease, fluorescence polarization; P0A9M0; in the data active means inhibition above about 13%, passing the limit was not always enough;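 further: 0% = enzyme with probe and DMSO and 100% = no enzyme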
# MCL1 BIM primary – MCL1-BIM-BH3 interaction inhibition (human); GST-MCL1 / FITC-Bim-BH3 fluorescence polarization; inhibition, % at 10.9 µM; actives 0.68% (n = 320,000);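 active means inhibition above the mean inhibition of all tested compounds plus 3 SD, set per campaign, cut at about 40% in these data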;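 further: 0% = DMSO wells and 100% = unlabeled Bim-BH3 peptide control; higher means more loss of mP so more displacement of Bim peptide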
# BCLXL inh – inhibitors of human Bcl-xL | Q07817 | actives 0.7% (n = 320,000) | inhibition, % at 10.9 µM | GST-Bcl-xL / FITC-Bim BH3 peptide fluorescence polarization | AID 2129;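 active means inhibition above the mean of all tested compounds plus 3 SD, cutoff set per campaign, cut at about 30% in these data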;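 further: 0% = DMSO wells and 100% = unlabeled Bim-BH3 peptide competitor; inhibitors lower millipolarization by displacing the labeled peptide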
# BCLXL inh confirm – counter-screen for MCL1 inhibitors: confirmation of human Bcl-xL inhibitors. actives 54% (n = 1,700). GST-Bcl-xL / FITC-Bim BH3 peptide FP binding. AID 2166. inhibition, % at 10.9 µM. shares compounds with MCL1 BIM primary;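 active means inhibition above a cutoff equal to the mean inhibition of all tested compounds plus 3 SD, cut at about 30% in these data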;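 further: 0% = DMSO wells and 100% = unlabeled Bim BH3 control peptide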
# MCL1 BIM confirm – MCL1-BIM-BH3 interaction inhibition, confirmation; GST-MCL1 / FITC-Bim-BH3 fluorescence polarization; actives 61% (n = 1,700); AID 2168; shares compounds with MCL1 BIM primary; inhibition, % at 10.9 µM;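 active means inhibition above the average of all tested compounds plus 3 SD, cut at about 40% in these data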;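 further: 0% = DMSO wells and 100% = unlabeled Bim-BH3 control peptide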
# GLD-1 TGE cf – GLD-1 TGE RNA interaction inhibition, confirmation | shares compounds with GLD-1 TGE inh | GLD-1/FL-TGE RNA fluorescence polarization, biochemical | inhibition, % at 5.96 µM | actives 10% (n = 550) | AID 2459;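 active means average inhibition across triplicates above the hit cutoff set in the primary screen, cut at about 32% in these data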;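 further: 0% = GLD-1 with RNA probe and DMSO and 100% = wells lacking GLD-1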
# E coli Lon conf – confirmation of E. coli Lon protease inhibitors | shares compounds with eLon inh | purified E. coli Lon, fluorescence polarization | inhibition, % at 7.94 µM | actives 31% (n = 1,400); in the data active means inhibition above about 16%;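 further: 0% = enzyme with probe and DMSO and 100% = no enzyme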
# The depositor's hits bear a star; ? = inconclusive; . = not tested or not shown; + = active, no number.
SMILES,MEX-5 binding,GLD-1 TGE inh,EBV gp42 inh,eLon inh,MCL1 BIM primary,BCLXL inh,BCLXL inh confirm,MCL1 BIM confirm,GLD-1 TGE cf,others
O=S(=O)(c1cccs1)N1CN(Cc2ccc(F)cc2)c2nc3ccccc3nc21,.,6,-3,5,2,3,.,.,.,
COCC(=O)N1CCC(Oc2ccc(C(=O)NCCc3ccncc3)cc2)CC1,-4,3,6,-6,8,8,.,.,.,
CC(=O)C1=C(C)OC(N)=C(C#N)C1c1ccco1 (stereo not drawn),-14,39*,-6,7,59*,60*,20,16,3,
CCOC(=O)c1cc(OC)c2cccc(CN3CCCC(C)(C(=O)NCCOC)C3)c2c1 (stereo not drawn),.,.,.,-2,.,.,.,.,.,
Cn1c(=O)c(NCCO)c2c3c(cccc31)C(=O)c1ccccc1-2,.,81*,-98,+,123*,114*,125*,129*,.,E coli Lon conf=+
CC(C)N1CCc2c(sc(NC(=O)c3ccc(C(=O)c4ccccc4)cc3)c2C(N)=O)C1,4,-26,.,-47,-57,-23,.,.,.,
Fc1ccc(C2=CC(c3ccco3)n3ncnc3N2)cc1 (stereo not drawn),-51*,96*,26,79*,181*,152*,11,22,.,E coli Lon conf=-3
COc1ccc(N2CCN(C(CNC(=O)COc3ccccc3)c3ccco3)CC2)cc1 (stereo not drawn),2,8,.,-3,5,4,.,.,.,
Cn1ccc2c(-c3ccc(CO)cc3)cc3c(c21)C1CCC3C1 (stereo not drawn),.,.,.,3,.,.,.,.,.,
CCOC(=O)c1sc(=S)n(-c2ccc3c(c2)OCO3)c1N,1,49*,-18,-7,49*,106*,14,8,-8,
NC(=S)Nc1cccc2cc3ccccc3cc12,0,15,-5,42*,53*,57*,81*,95*,.,E coli Lon conf=113*
CCCc1nc2ccc(C)cn2c1Cc1ccc(C)cc1,.,.,.,-21,.,.,.,.,.,
CC(=O)N1CCc2c(sc(NC(=O)C3CCCN3S(=O)(=O)c3cccs3)c2C(N)=O)C1 (stereo not drawn),-35*,115*,.,40*,64*,67*,67*,76*,.,E coli Lon conf=14
CCN(CC)CCN1C(=O)c2cccc3cc(N)cc(c23)C1=O,-69*,72*,101*,+,158*,124*,128*,166*,.,E coli Lon conf=53*
Cc1ccc(NC2=Nc3ccccc3CC2)cc1,0,8,-21,2,7,7,.,.,.,
COc1ccccc1-n1c(C)c(C(=O)O)c2cc(OC)c3ccccc3c21,5,7,.,-5,0,-1,.,.,.,
COc1cccc(C2C3CN(C)CC=C3C(C#N)=C(N)C2(C#N)C#N)c1OC (stereo not drawn),-67*,78*,78*,53*,135*,116*,77*,97*,.,E coli Lon conf=16*
Cc1ccc(N(C)S(=O)(=O)c2cccc(C(=O)NCC(c3ccco3)N3CCCC3)c2)cc1 (stereo not drawn),.,-1,.,6,5,3,.,.,.,
O=C1c2ccccc2-c2onc3ccc(NCc4ccco4)c1c23,-77*,165*,130*,128*,199*,165*,162*,188*,.,E coli Lon conf=118*
N#CC1(C#N)COC23CCCCC2C1(C#N)C(=N)O3 (stereo not drawn),-2,45*,-5,23*,78*,68*,16,15,-4,E coli Lon conf=10
O=C(NC12CC3CC(CC(C3)C1)C2)c1cnccn1,-2,34*,14,15*,53*,42*,29,40*,-10,E coli Lon conf=-22
CN(C)NC(=S)Nc1ccc2nc(-c3ccccn3)c(-c3ccccn3)nc2c1,-5,20,3,15,25,16,.,.,.,
COc1ncnc2c1NC1=C(S2)C(=NCCC(=O)O)CC(C)(C)C1,-52*,103*,140*,65*,162*,144*,171*,198*,.,E coli Lon conf=154*
O=C(Cc1cccc(NC(=O)C2CCCN(C(=O)C3CCCCC3)C2)c1)Nc1ccc(C(=O)N2CCOCC2)cc1 (stereo not drawn),.,.,.,-2,.,.,.,.,.,
Cc1oc2cc(O)ccc2c(=O)c1-c1nncn1-c1ccccc1,?,113*,108*,34*,109*,113*,119*,139*,.,E coli Lon conf=51*
SMILES,MEX-5 binding,GLD-1 TGE inh,EBV gp42 inh,eLon inh,MCL1 BIM primary,BCLXL inh,BCLXL inh confirm,MCL1 BIM confirm,GLD-1 TGE cf,others
Cc1ccc(N2C(=O)CS(=O)C(c3ccccc3)C2=O)cc1C (stereo not drawn),5,12,-12,17,15,12,.,.,.,
C/C(CCc1ccccc1)=N\NC(=S)NCCc1ccccc1,-1,3,.,-10,12,6,.,.,.,
CCCCNc1c(N)n(CCCC)c(=O)[nH]c1=O,?,37*,38,.,52*,36*,56*,79*,79*,
COc1ccc(CC(NC(C)=O)C(=O)NC2CCN(C(=O)C3CCCCC3)CC2)cc1OC (stereo not drawn),1,7,.,4,-7,-4,.,.,.,
CCOC(=O)c1[nH]cnc1N=Nc1c(O)ccc2ccccc12,-4,60*,56*,44*,93*,103*,75*,84*,32*,E coli Lon conf=76*
CC1(C)CC(=O)C2=C(C1)OC1=C(C(=O)CC(C)(C)C1)C2c1ccc(O)cc1O,?,128*,117*,65*,+,174*,148*,194*,.,E coli Lon conf=96*
CCCCn1c(=O)[nH]c2nc3cc(N)ccc3nc2c1=O,.,+,174*,+,+,+,+,+,.,E coli Lon conf=+
O=C(/C(=C(/[O-])c1ccccc1)[n+]1ccccc1)c1ccc([N+](=O)[O-])cc1,-1,3,-5,-4,-8,0,.,.,.,
O=C(COC(=O)CNC(=O)c1ccccc1Cl)Nc1ccccc1Cl,.,0,.,-8,0,3,.,.,.,
c1ccc2[nH]c3cc4ncnc4cc3nc2c1,-81*,+,+,153*,+,+,+,+,.,E coli Lon conf=+
CN1c2ccccc2C(C)(C)[C@]12C=Cc1cc(O)ccc1O2,1,26,-12,-24,15,13,.,.,.,
N#CC(C#N)=C1C=CC=CN1/C(=C\c1ccccc1)C(=O)c1cccs1,0,6,-7,25*,42*,29,37*,65*,.,E coli Lon conf=9
c1cc(CNc2ccc3c(c2)OCO3)ccn1,-13,27,28,27*,85*,86*,64*,81*,.,E coli Lon conf=34*
COc1ccc(N(C(C)=O)C2C=CS(=O)(=O)C2)c(OC)c1 (stereo not drawn),3,7,-20,-5,6,6,.,.,.,
COc1ccc(N2CCCC2)c(NC(=O)c2ccc([N+](=O)[O-])o2)c1,-10,74*,.,41*,75*,76*,14,4,.,E coli Lon conf=-10
